Screening data: PubChem BioAssay, National Center for Advancing Translational Sciences (NCATS)
Rows were chosen to be rich in hits. Some 18% of all compounds tested hit in one or more screens of this group.
IL-1B inflam inh – blocks inflammasome-driven IL-1 beta release. THP-1 LPS/ATP IL-1B secretion, AlphaLISA, 16 h; stronger effect = lower value. actives 4.7% (n = 360,000). activity change, % at 57.5 µM; in the data active = activity change below about -50%; inconclusive = mostly about -30% to -49%
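Secreted IL-1B measured by AlphaLISA bead assay after 16 h compound exposure of THP-1 cells; compounds (final up to 57.5 uM) added 1 h before LPS (250 ng/mL) and ATP (1.25 mM) stimulation; lower signal means less secretion.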
Six1-Eya2 inh – blocks human Six1 binding to Eya2; Q15475+O00167; AlphaScreen GST-Six1/His-Eya2 binding, biochemical; stronger effect = lower value; activity change, % (concentration not given with the values); actives 0.56% (n = 360,000); AID 651725; in the data active = activity change below about -65%; inconclusive = mostly about -30% to -63%
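GST-Six1 + His-Eya2 (5X stock: 250/500 nM); Tris pH 8.0, 300 mM NaCl, 0.05% BSA, 0.02% Tween 20; GSH donor/Ni acceptor beads; 1 h 37 °C dark; AlphaScreen readout.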
CtBP-E1A blk – blocks the CtBP interaction with E1A | actives 0.49% (n = 340,000) | activity change, % (test concentration not listed) | AlphaScreen GST-E1A/His-CtBP binding, 1536-well; stronger effect = lower value | AID 651724; in the data active = activity change below about -65%; inconclusive = mostly about -30% to -63%
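In 5 uL wells, 23 nL compound meets equimolar GST-E1A and His-CtBP (5X stock 125 nM each) for 2 h, 37 °C. Beads (5X, 50 ug/mL) then 1 h, 37 °C, dark.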
TDP1 block – inhibitors of human tyrosyl-DNA phosphodiesterase TDP1; actives 0.28% (n = 350,000); Potency, µM (series often up to 130 µM), for the others: at the highest dose activity change, negative = inhibition, most hits filed as inhibitors; Q9NUW8; recombinant TDP1, AlphaScreen DNA substrate cleavage; also: potency is read from the fitted curve at half-maximal effect; nearly all actives have a fitted effect of over 40% in size
Target sequence (Q9NUW8 whole entry, looked up): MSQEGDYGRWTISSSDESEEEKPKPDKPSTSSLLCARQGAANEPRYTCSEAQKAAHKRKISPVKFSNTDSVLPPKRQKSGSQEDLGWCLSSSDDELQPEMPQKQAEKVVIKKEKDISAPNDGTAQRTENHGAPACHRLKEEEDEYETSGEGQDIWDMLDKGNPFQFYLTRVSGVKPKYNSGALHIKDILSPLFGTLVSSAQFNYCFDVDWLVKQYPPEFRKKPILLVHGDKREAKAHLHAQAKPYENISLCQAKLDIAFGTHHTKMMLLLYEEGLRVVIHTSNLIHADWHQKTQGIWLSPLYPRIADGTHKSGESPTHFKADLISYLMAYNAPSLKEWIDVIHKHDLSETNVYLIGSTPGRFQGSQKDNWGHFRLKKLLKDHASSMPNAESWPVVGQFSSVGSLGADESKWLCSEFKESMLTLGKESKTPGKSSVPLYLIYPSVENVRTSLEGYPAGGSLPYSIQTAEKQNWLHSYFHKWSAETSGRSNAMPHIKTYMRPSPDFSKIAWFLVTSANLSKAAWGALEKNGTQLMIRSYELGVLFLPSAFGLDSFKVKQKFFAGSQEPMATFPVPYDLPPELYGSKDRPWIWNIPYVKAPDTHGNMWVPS
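Tdp1 1 nM final; 15 min RT w/ cpd; substrate 15 nM, 5 min; beads 10 ug/ml, 10 min; AlphaScreen read. Neg ctrl: no enzyme.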
TDP1 cell noCPT – qHTS for Inhibitors of human tyrosyl-DNA phosphodiesterase 1 (TDP1): qHTS in cells in absence of CPT; DT40 Tdp1-/- hTDP1 cells, no CPT, ATP luminescence, 48 h; Potency, µM (highest dose often 46.2 µM), for the others: at the top dose activity change, negative = growth inhibition, actives largely listed as inhibitors; actives 15% (n = 420,000); also: potency is read from the fitted curve at half-maximal effect; nearly all actives have a fitted effect of over 55% in size
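Chicken DT40 Tdp1-/- cells complemented with human TDP1, screened without camptothecin (DMSO vehicle only), 400 cells/well. Compounds pin-transferred, cells incubated at 37 °C for at least 48 hr. Growth read as ATP-dependent luminescence (CellTiter-Glo, 30 min at RT).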
DT40 TDP1 CPT – growth inhibition of DT40 Tdp1-/-;hTDP1 cells with camptothecin (screen for TDP1 inhibitors) | Potency, µM (highest dose often 46.2 µM), for inactives: at the highest dose activity change, negative = growth inhibition, most hits filed as inhibitors | actives 12% (n = 420,000) | chicken DT40 Tdp1-/-;hTDP1 cells + 20 nM CPT, ATP luminescence, 48 h; also: potency is read from the fitted curve at half-maximal effect; nearly all actives have a fitted effect of over 55% in size
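Chicken DT40 Tdp1-/- cells complemented with human TDP1, 400 cells/well, exposed to compounds plus 20 nM camptothecin for at least 48 h at 37 C; viability read as ATP content by CellTiter-Glo luminescence.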
* marks the source's active call; other numbers are inactive results. Unless noted, calls follow the shape of the dose curve; as a rule, active = well fitted curve in the direction sought with a large enough effect; inconclusive = small, poorly fitted or top-dose-only effect, or another doubt; inactive = no such curve, though single readings can be large; an effect the other way counts as inactive or inconclusive. % is scaled to controls: 0 for no effect and ±100 for the full control effect.

For COc1ccc(CCNC(=O)c2cc(S(=O)(=O)N3CCCCC3)c[nH]2)cc1OC the results were IL-1B inflam inh 24, Six1-Eya2 inh 0, CtBP-E1A blk -8, TDP1 cell noCPT -8% and DT40 TDP1 CPT -21%.
`O=c1cc(NCCO)c2ccccc2o1` gave IL-1B inflam inh 0, Six1-Eya2 inh 0, CtBP-E1A blk 5, TDP1 block 2%, TDP1 cell noCPT 0% and DT40 TDP1 CPT 2%.
Screening Cc1cc(/C=C(\C#N)C(=O)NCCc2c[nH]c3ccccc23)c(C)n1C returned IL-1B inflam inh inconclusive, Six1-Eya2 inh -26, CtBP-E1A blk -21, TDP1 block 8%, TDP1 cell noCPT inconclusive and DT40 TDP1 CPT inconclusive.
Screening COc1ccc(-n2nnnc2-c2cnc(N3CCCC3)nc2C(F)(F)F)cc1 returned IL-1B inflam inh -55*, Six1-Eya2 inh -1, CtBP-E1A blk 5, TDP1 block 0%, TDP1 cell noCPT 9.2µM* and DT40 TDP1 CPT 8.2µM*.
CC[C@]12c3[nH]c4ccccc4c3CCN1C(=O)C(CC(=O)NC(C)(C)C)C[C@@H]2C(=O)N1CCN(C(=O)C2CC2)CC1 (stereo partly drawn) was read as IL-1B inflam inh 24, Six1-Eya2 inh 1, CtBP-E1A blk 4, TDP1 block 1%, TDP1 cell noCPT -12% and DT40 TDP1 CPT -6%.
For CCN(CC)c1ccc(/C=C(\C#N)c2ccccn2)cc1 the results were IL-1B inflam inh inconclusive, Six1-Eya2 inh 69, CtBP-E1A blk 26, TDP1 block -1%, TDP1 cell noCPT 2.6µM* and DT40 TDP1 CPT 2.6µM*.
O=C(c1ccc(S(=O)(=O)c2cccc(Cl)c2)c([N+](=O)[O-])c1)N1CCN(c2ccccn2)CC1 was read as IL-1B inflam inh -246*, Six1-Eya2 inh 9, CtBP-E1A blk 5, TDP1 block 6%, TDP1 cell noCPT 2.3µM* and DT40 TDP1 CPT 2.6µM*.
CCN1C(=O)CC(c2ccccc2)N(C2CCCC2)c2nc(Nc3ccc(C(=O)NC4CCN(C)CC4)cc3OC)ncc21 (stereo not drawn) was read as IL-1B inflam inh -77*, Six1-Eya2 inh -13, CtBP-E1A blk -5, TDP1 block 6%, TDP1 cell noCPT inconclusive and DT40 TDP1 CPT inconclusive.
CN(C)c1oc(-c2ccccc2Cl)nc1S(=O)(=O)c1ccccc1 was read as IL-1B inflam inh -17, Six1-Eya2 inh -11, CtBP-E1A blk 0, TDP1 block 9%, TDP1 cell noCPT 21µM* and DT40 TDP1 CPT inconclusive.
For COc1ccccc1-c1nc2c3ccccc3nc(=S)n2[nH]1 the results were IL-1B inflam inh 0, Six1-Eya2 inh 0, CtBP-E1A blk -5, TDP1 cell noCPT -30% and DT40 TDP1 CPT inconclusive.
COc1ccc(N2CCN(C(=O)COc3ccccc3)CC2)cc1 was read as IL-1B inflam inh 10, Six1-Eya2 inh -3, CtBP-E1A blk 9, TDP1 block -2%, TDP1 cell noCPT -12% and DT40 TDP1 CPT -16%.
For COc1ccc(F)cc1C(=O)C1CCCN(Cc2cccn2-c2cccnc2)C1 (stereo not drawn) the results were IL-1B inflam inh 12, Six1-Eya2 inh 2, TDP1 block 2%, TDP1 cell noCPT 21µM* and DT40 TDP1 CPT inconclusive.
COc1ccc(-c2csc3ncnc(Oc4cccc5ccc(C)nc45)c23)cc1 was read as IL-1B inflam inh -9, Six1-Eya2 inh -11, CtBP-E1A blk -9, TDP1 block 3%, TDP1 cell noCPT inconclusive and DT40 TDP1 CPT 16µM*.
Screening Oc1ccc(-c2nc3ccccc3s2)c(O)c1 returned IL-1B inflam inh 33, Six1-Eya2 inh -3, CtBP-E1A blk 9, TDP1 block -1%, TDP1 cell noCPT -3% and DT40 TDP1 CPT 4%.
`CC1CCCN(C(=O)C(Cc2ccccc2)n2cccc2)C1` (stereo not drawn) gave IL-1B inflam inh -30, Six1-Eya2 inh -5, CtBP-E1A blk -16, TDP1 block 5%, TDP1 cell noCPT -11% and DT40 TDP1 CPT 15µM*.
`Cc1noc(C)c1C(=O)NCCc1ccc(Cl)cc1` gave IL-1B inflam inh -2, Six1-Eya2 inh 0, CtBP-E1A blk 7, TDP1 block 1%, TDP1 cell noCPT -6% and DT40 TDP1 CPT 5%.
Cc1ccc(-n2ncc3c(N4CCN(Cc5ccccc5)CC4)ncnc32)cc1Cl was read as TDP1 block 8%, TDP1 cell noCPT 9.2µM* and DT40 TDP1 CPT 8.2µM*.
Screening O=C(Nc1ccc2c(c1)CCCN2C(=O)c1ccccc1)c1ccccc1 returned IL-1B inflam inh -30, Six1-Eya2 inh 5, CtBP-E1A blk -16, TDP1 block 10%, TDP1 cell noCPT 15µM* and DT40 TDP1 CPT inconclusive.
COc1cccc(N2CCN(C(=O)CN(C)S(=O)(=O)c3ccc4c(c3)CCC(=O)N4)CC2)c1 was read as IL-1B inflam inh 7, Six1-Eya2 inh -11, CtBP-E1A blk 0, TDP1 block -4%, TDP1 cell noCPT 18µM* and DT40 TDP1 CPT 29µM*.
Screening CN(CCOc1ccc(Cl)cc1)C(=O)c1cc(S(=O)(=O)N2CCOCC2)ccc1N1CCCC1 returned IL-1B inflam inh -22, Six1-Eya2 inh -4, CtBP-E1A blk -7, TDP1 block 3%, TDP1 cell noCPT 21µM* and DT40 TDP1 CPT 16µM*.
For COC(=O)[C@@]12CCCCN1[C@H](c1ccc(-c3ccc(F)cc3)cc1)[C@H]1C(=O)N(C)C(=O)[C@H]12 the results were IL-1B inflam inh -14, Six1-Eya2 inh -8, TDP1 block 3%, TDP1 cell noCPT 23µM* and DT40 TDP1 CPT inconclusive.
`CCC12CN3CC(CC)(CN(C1)C3c1cccc(OC)c1O)C2=O` (stereo not drawn) gave TDP1 block 0%, TDP1 cell noCPT inconclusive and DT40 TDP1 CPT -29%.
`Cc1c(C(=O)Nc2cccc(Cl)c2)oc2ccc(S(=O)(=O)N3CCCCCC3)cc12` gave TDP1 block 5%, TDP1 cell noCPT inconclusive and DT40 TDP1 CPT 23µM*.
Screening NC(=O)C1CCN(c2ccc(C(F)(F)F)cn2)CC1 returned IL-1B inflam inh -16, Six1-Eya2 inh -4, CtBP-E1A blk -3, TDP1 block 3%, TDP1 cell noCPT -5% and DT40 TDP1 CPT 7%.
`CCOc1ccc2nc(N3CCCC(C(=O)NCCCN4CCOCC4)C3)sc2c1` (stereo not drawn) gave IL-1B inflam inh -27, Six1-Eya2 inh 0, CtBP-E1A blk 4, TDP1 block 4%, TDP1 cell noCPT inconclusive and DT40 TDP1 CPT inconclusive.
